Shiga toxin inh: blocks Shiga toxin action in Vero cells; Vero cells, Shiga toxin protein synthesis inhibition reporter; inhibition, % at 38.7 µM; 290,000 compounds, 9.2% hits; AID 2315; in the data active means inhibition mostly above about 28%, no sharp cut-off; inactive means mostly below about 43%
Pf growth 96h: P. falciparum growth inhibition at 96 hours; P. falciparum luciferase reporter growth, 96 h; Potency, µM (series often up to 28.7 µM), hits mostly inhibitors; 320,000 compounds, 6.9% hits; AID 504834
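Parasite growth measured via integrated firefly luciferase reporter in P. falciparum. Infected erythrocytes at 2% hematocrit, 0.05% parasitemia final were treated 96 hours at 37 C under 5% CO2, and luminescence was read.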
NS1 function inh: influenza NS1 inhibition; Potency, µM (top dose mostly 46.1 µM); 270,000 compounds, 0.4% hits; calls by dose curve; further: actives are rising curves; nearly all actives have a fitted effect of over 50% in size
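In this qHTS, NS1 from influenza A is expressed in budding yeast, where it slows growth. Cells are switched from glucose to 2% galactose medium (pH 6.0, -URA), treated with compound, and growth recovery is read at OD600.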
CHX counter: counter-screen for Shiga toxin inhibitors: cycloheximide protein synthesis inhibition. cell reporter, cycloheximide protein synthesis inhibition counterscreen. max response, %. 300,000 compounds, 12% hits. AID 2314; in the data active means max response mostly above about 13%, no sharp cut-off; inactive means mostly below about 14%; further: read at 38.3 µM for the half of the compounds with a filed dose
Pf growth 48h: P. falciparum growth inhibition at 48 hours (one generation). P. falciparum luciferase growth in erythrocytes, 48 h. Potency, µM (titrated, usually from 28.7 µM), hits mostly inhibitors. 310,000 compounds, 5.9% hits
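A one-generation exposure of luciferase-tagged malaria parasites in RPMI 1640/Albumax erythrocyte culture, 37 C and 5% CO2. Inhibition is inferred from decreased luminescence after adding detection reagent.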
Sm TGR inh: blocks Schistosoma mansoni thioredoxin glutathione reductase; Q962Y6; purified TGR, DTNB reduction, TNB absorbance 405 nm; Potency, µM (highest dose often 114 µM), usual class: inhibitors; 360,000 compounds, 3% hits; AID 485364; further: nearly all actives have a fitted effect of over 60% in size
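TGR 20 nM + NADPH 100 uM (dispensed conc.), cpd preinc 15 min RT; start with NADPH (500 uM addition) then DTNB (15 mM addition). Kinetic TNB absorbance, 405 nm filter. Four-parameter Hill fit across titration.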
Numbers stand for hits; – = inactive; ? = inconclusive; · = no result given; + = active, no number; [ ] = remark or other dose. Rows were chosen to be rich in hits. Some 21% of all compounds tested hit in one or more screens of this group. Unless noted, the call rests on the fitted dose curve; in most records, active means well fitted curve in the direction sought with a large enough effect; inconclusive means small, poorly fitted or top-dose-only effect, or another doubt; inactive means no such curve, though single readings can be large; an effect the other way counts as inactive or inconclusive.

SMILES	Shiga toxin inh	Pf growth 96h	NS1 function inh	CHX counter	Pf growth 48h	Sm TGR inh
COc1ccc(Cc2nnc(NC(=O)Nc3cccc(OC)c3)s2)cc1	–	–	–	–	–[0.00184 µM]	–
N#Cc1cn(CCCOc2ccccc2)c2ccccc12	–	–	–	17	–	–
Cc1nc(NCC(c2ccccc2)N(C)C)c2c(C)c(C)sc2n1 (stereo not drawn)	–	?	–	–	?	–
CC(C)N(CC(=O)Nc1ccc(Cl)cc1C(F)(F)F)C(=O)CCl	–	–	·	21	–	18µM
COc1ccccc1-c1cc(C(F)(F)F)n2ncc(C(=O)N3CCc4ccccc4C3)c2n1	–	?	–	–	2.33µM	–
COc1ccc(OC)c(NC(=O)CCN2CCCCCC2)c1	–	–	–	–	–	–
COc1cccc(NC(=O)CC(C)=O)c1	–	–	–	–	–	–
Cc1ccc(NC(=O)Cn2nnc(-c3ccccc3)n2)c(C)c1	·	·	·	·	·	–
COc1ccc(C(=O)OCCNC(=O)c2ccncc2)cc1OC	–	–	–	–	–	–
Cn1cccc1CC(=O)NNC(=O)Nc1cccc(Cl)c1	–	–	–	–	–	–
O=C(CSc1nnc(-c2ccccc2)o1)c1nnc(-c2ccccc2)o1	–	?	–	–	·	–[11.4 µM]
CCOC(=O)N1CCN(C(=O)CN2C(=O)CC(C)(C)S(=O)(=O)c3ccccc32)CC1	–	3.3µM	–	–	·	–
CCc1cc2c(cc3c(=O)n(CC(=O)NC(C)c4ccccc4)ncn32)s1 (stereo not drawn)	·	·	·	·	·	–
O=c1[nH]cc(F)c(=O)[nH]1	–	4.7µM	–	–	6.6µM	–
CCCCn1c(C)cc2c(c1=O)[C@H]1O[C@](CCCC)(Cc3cc(OC)c(OC)cc31)O2	–	?	–	–	–[5.75 µM]	–[22.9 µM]
Cc1ccc(NC(=O)c2ccc(NCCCN3CCC(C)CC3)c([N+](=O)[O-])c2)c(C)c1	–	?	–	–	3.3µM	–
COc1ccc(-c2cn(/N=C/c3ccc(Cl)cc3Cl)c(N)n2)cc1	–	?	–	–	·	–
O=C(CCCc1ccccc1)Nc1ccccc1C(F)(F)F	·	?	–	13	–	–
Cc1ccc(-c2csc(N=C(N)N)n2)c(C)c1	37	?	–	36	?	–
CC1=C(C(=O)NCc2ccccc2)C(c2cccs2)NC(=S)N1 (stereo not drawn)	–	?	–	–	–	–
O=C(NCC(c1cccnc1)N1CCN(c2ccccc2)CC1)OCc1ccccc1 (stereo not drawn)	–	–	–	–	7.4µM	–
COc1cc(/C=C\C(=O)Nc2cc(=O)n(C)c(=O)n2C)cc(OC)c1OC	–	?	·	–	5.2µM	–
CC(/C=N/n1c(COc2ccccc2)n[nH]c1=S)=C\c1ccco1	–	–	–	–	–	–
CCc1nn2c(=O)cc(COC(=O)C(CC)c3ccccc3)nc2s1 (stereo not drawn)	·	·	·	·	·	–
N/C(=N\OC(=O)c1cccc2ccccc12)c1ccncc1	67	?	–	45	?	–
SMILES	Shiga toxin inh	Pf growth 96h	NS1 function inh	CHX counter	Pf growth 48h	Sm TGR inh
COc1cccc(Nc2nc(CC(C)=O)ns2)c1	60	?	–	19	–	–
Nc1cc(C(F)(F)F)ccc1Nc1ccccc1	77	–	·	28	–	–
Cc1ccccc1NC(=O)CC(=O)c1ccccc1	–	–	–	18	–	–
COc1ccc(CCNC(=O)NCc2noc3ccc(C)cc23)c(OC)c1	·	·	·	·	·	–
Cc1cccc(NC(=O)CCCc2ccccc2)c1C	32	–	–	23	–	–
O=C(NNS(=O)(=O)c1cccc(Cl)c1)c1cc(-c2ccc(F)cc2)nc2ccccc12	–	–	–	–	–	–
OCc1cnc(SCc2cccc(F)c2)n1Cc1ccc(F)cc1	·	·	·	·	·	–
Cc1ccccc1C(=O)Nn1cnc2ccccc2c1=O	50	?	·	33	–	–
CCc1ccc2oc(C(=O)Nc3cccc(C(F)(F)F)c3)cc(=O)c2c1	·	·	·	·	·	–
CCn1ncc(Br)c1C(=O)Nc1sc2c(c1C(=O)OC)CCC2	·	·	–	·	·	·
Cc1cccc(CCNC(=O)c2cc(=O)[nH]c3ccc(Br)cc23)c1	–	10µM	–	–	–	–
C=CCn1c(=N)n(CC(=O)c2ccc(Br)s2)c2ccccc21	–	13µM	–	–	12µM	–
CCCSc1oc(-c2ccco2)nc1S(=O)(=O)c1ccc(C)cc1	–	–	–	–	?	–
O=C(Nc1ncc(Cc2cccc(Cl)c2Cl)s1)C1CCCO1 (stereo not drawn)	101	–	–	47	–	–
O=C(CC(=O)c1ccccc1)Nc1ccccc1C(F)(F)F	–	12µM	–	32	–	–
Cc1ccc(C)c(-c2nnc(NC(=O)c3ccc([N+](=O)[O-])o3)o2)c1	·	9.3µM	·	·	9.3µM	35µM
Cc1cc(Cc2cc(C)c(N)cc2N)c(N)cc1N	·	·	8.9µM	·	·	·
CCCCn1c(N)c(C(=O)OCC2CCCO2)c2nc3ccccc3nc21 (stereo not drawn)	–	–	–	–	9.28µM	–
CCCCn1cc(S(=O)(=O)c2ccc(C)c(C)c2)c(=O)c2cc(F)c(N3CCN(C)CC3)cc21	·	·	·	·	·	–
O=C(CSc1nnc(-c2cccnc2)n1-c1ccccc1)NCc1ccc2c(c1)OCO2	–	–	–	–	–	–
O=C(CCCSc1nc2ccccc2[nH]1)NCc1ccc(Cl)cc1	–	11.7µM	–	–	?	–
O=C(Cc1ccccc1)NCCSC1CCCCC1	58	–	–	31	–	–
CCCCCCCN1C(Nc2ccccc2)=NC[C@@H]1CC(C)C	–	?	–	–	?	–
COc1ccc(N2CCN(C(=O)COC(=O)c3ccc(CSC)o3)CC2)cc1	·	?	·	·	?	–
Cc1ccccc1OCc1nc2ccccc2c(=O)n1/N=C/c1cn[nH]c1-c1ccc(Br)cc1	–	5.2µM	?	13	?	–
COc1ccc(C(CCN2CCCCC2)c2c(O)cc(OC)cc2OC)cc1 (stereo not drawn)	–	0.465µM	–	–	0.657µM	39.8µM
O=C1/C(=C/c2cccc(F)c2)SC(=S)N1NS(=O)(=O)c1ccccc1	–	–	–	–	–	–
COc1nc(SC)nc(Cl)c1Cc1ccc(OC(C)C)cc1	–	1.04µM	–	–	–	–
COc1ccc(-c2nnc(C3CCN(S(=O)(=O)c4cccc(Cl)c4)CC3)o2)cc1	·	·	·	·	·	–
CCN(CC)C(=O)c1[nH]cnc1C(=O)N[C@@H](CCCCNC(=O)OC(C)(C)C)C(=O)OC(C)(C)C	–	?	–	–	?	–

Bioassay records (PubChem)
